# POLH inh = qHTS for Inhibitors of Polymerase Eta | DNA polymerase eta (Homo sapiens), Q9Y253 | recombinant Pol eta, fluorescent DNA replication assay | Potency, µM (doses to about 114 µM), without a hit: at the highest dose activity change, negative = inhibition, usual class: inhibitors | hit rate 1.2% among 390,000; note: % is set by controls: 0 for no effect and ±100 for the full control effect
#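 Pol eta (10 nM) was preincubated with compounds for 15 min at room temperature, after which fluorescent replication substrate (50 nM final) was added to start the reaction. Fluorescence was read kinetically at 0 and 10 min.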
# WRN helicase inh = qHTS for Inhibitors of WRN Helicase | Bifunctional 3'-5' exonuclease/ATP-dependent helicase WRN (Homo sapiens), Q14191 | WRN helicase unwinding, fluorescent forked duplex, kinetic | AID 651768, 2012 | hit rate 0.46% among 360,000 | Potency, µM (top dose mostly 114 µM), for the others: at the highest dose activity change, negative = inhibition, actives largely listed as inhibitors; note: % is set by controls: 0 for no effect and ±100 for the full control effect; nearly all actives have a fitted effect of over 55% in size
#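 Fluorescence dequenching readout, ex 525 nm/em 598 nm, kinetic mode: forked duplex DNA (100 nM final) with adjacent fluorophore and quencher unwound by WRN (20 nM final) with 2 mM ATP. Compound preincubation 15 min, room temperature.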
# POLB inh = qHTS Assay for Inhibitors of DNA Polymerase Beta. AID 485314, 2010. Potency, µM (titrated, usually from 114 µM), inactives show at the top dose activity change, negative = inhibition, usual class: inhibitors. hit rate 1.3% among 340,000. P06746. Pol beta primer extension/strand displacement, fluorescence kinetic; note: % is set by controls: 0 for no effect and ±100 for the full control effect
#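 Curves were derived by four-parameter Hill fits of normalized qHTS data. The kinetic fluorescent primer-extension read was taken at 0 and 10 min after 50 nM substrate, following a 15 min room-temperature preincubation of 10 nM enzyme with compounds.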
# FEN1 inhibitor = qHTS Assay for the Inhibitors of Human Flap endonuclease 1 (FEN1) | Recombinant FEN1 flap cleavage, fluorescence, 15 min | Potency, µM (series often up to 114 µM), for the others: top-dose activity change, negative = inhibition, actives largely listed as inhibitors | hit rate 0.35% among 390,000 | AID 588795, 2011; note: % is set by controls: 0 for no effect and ±100 for the full control effect; nearly all actives have a fitted effect of over 65% in size
# Target sequence (P39748 whole entry, looked up): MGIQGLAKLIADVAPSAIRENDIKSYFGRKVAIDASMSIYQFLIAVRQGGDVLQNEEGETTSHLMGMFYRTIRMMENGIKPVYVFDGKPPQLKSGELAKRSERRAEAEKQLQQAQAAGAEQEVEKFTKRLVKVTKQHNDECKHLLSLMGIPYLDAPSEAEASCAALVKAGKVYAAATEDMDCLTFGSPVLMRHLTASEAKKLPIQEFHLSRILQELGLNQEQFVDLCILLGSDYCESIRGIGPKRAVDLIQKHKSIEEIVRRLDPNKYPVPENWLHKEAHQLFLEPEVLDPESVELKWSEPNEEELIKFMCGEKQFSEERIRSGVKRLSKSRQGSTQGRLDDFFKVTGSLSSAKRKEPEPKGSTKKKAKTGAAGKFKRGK
#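 With each library titrated from low to high concentration, compounds met 10 nM FEN1 for 15 min at room temperature before 50 nM substrate was added; readings at 0 and 15 min fed four-parameter Hill curve fits.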
# POLK inh = qHTS for Inhibitors of Polymerase Kappa; Potency, µM (top dose mostly 107 µM), for the others: at the top dose activity, negative = inhibition, usual class: inhibitors; hit rate 0.53% among 400,000; DNA polymerase kappa (Homo sapiens), Q9UBT6; purified Pol kappa, fluorescent DNA synthesis assay, 10 min; note: % is set by controls: 0 for no effect and ±100 for the full control effect
#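 Readout: fluorescence, taken kinetically at 0 and 10 min. Conditions: 10 nM Pol kappa, 15 min RT compound preincubation, 50 nM substrate final. Controls: enzyme-free buffer wells.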
# Pol iota inh = qHTS for Inhibitors of Polymerase Iota; DNA polymerase iota (Homo sapiens), Q9UNA4; Pol iota fluorescent replication assay, 10 min; Potency, µM (series often up to 115 µM), for the others: at the highest dose activity, negative = inhibition, most hits filed as inhibitors; hit rate 1% among 390,000
#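 Fluorescent replication assay read twice, at 0 min and 10 min after adding 50 nM (final) substrate. Enzyme (10 nM) and compounds were first incubated 15 min at room temperature; enzyme-free buffer wells were negative controls.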
# Numbers without * were called inactive; i = inactive; ? = inconclusive; · = not tested or not shown; [ ] = another dose, or the depositor's remark. Most compounds without a hit are left out; they make up all but 2.4% or so of the library. Calls come from the whole dose curve; as a rule, active = well fitted curve in the direction sought with a large enough effect; inconclusive = small, poorly fitted or top-dose-only effect, or another doubt; inactive = no such curve, though single readings can be large; an effect the other way counts as inactive or inconclusive. Potency is the fitted concentration of half-maximal effect.
SMILES,POLH inh,WRN helicase inh,POLB inh,FEN1 inhibitor,POLK inh,Pol iota inh
CC(=O)c1ccc(Nc2ccc3cc(S(=O)(=O)N4CCCC4)ccc3n2)cc1,-18%,·,-5%,-5%,-6%,9%
O=C(OCC1OC(n2ncc(=O)[nH]c2=O)C(OC(=O)c2ccccc2)C1OC(=O)c1ccccc1)c1ccccc1 (stereo unspecified),89µM*,-9%,?,-19%,?,?
CCOc1cccc(CNCCO)c1OCc1ccc(Cl)cc1Cl,-16%,25%,1%,-23%,-8%,14%
Cc1ccc(-c2csc(/C(C#N)=C(\O)CCl)n2)cc1,45µM*,-22%,?,51%,-18%,?
CCCn1cc(S(=O)(=O)CC(=O)Nc2ccc(OCC)cc2)c2ccccc21,-8%,-4%,89µM*,-4%,-9%,15%
CC1=Nc2ccccc2/C1=C/c1sc(=S)n(-c2cccc(C(=O)O)c2)c1O,35µM*,?,-22%,?,?,?
CCOC(=O)C1=C(C)NC2(O)c3ccccc3C(=O)C12O (stereo unspecified),-14%,3%,3%,-8%,1%,2%
Cc1ccc(C(=O)NCCSc2c[nH]c3ccccc23)cc1C,-21%,·,-10%,-5%,-18%,-3%
COCC(=O)N1CCC2(CC1)CN(C(=O)Nc1ccccc1)C2,·,·,·,·,3%[60.1 µM],·
Cn1nnnc1SCCNCc1ccccc1OCc1ccccc1,-6%,-32%[57.1 µM],28µM*,0%,3%,14%
CCOC(=O)C(C)C(C)=O (stereo unspecified),?,16µM*,·,-168%,?,i
COc1ccc(/C=C2\SC(=O)N(CC(=O)Nc3cccnc3)C2=O)cc1OC,-13%,9%,2%,12%,0%,26%
COc1cc2nc(N(C)C)nc(N)c2cc1OC,5%,-21%,45µM*,?,-8%,?
CCCS(=O)(=O)c1c(S(=O)(=O)CCC)c2cc(C(C)(C)C)ccn2c1C(=O)c1ccc(C)cc1,-6%,·,3%,-11%,-1%,-19%
O=C(c1ccc(CS(=O)c2ccccc2Cl)o1)N1CCN(c2ccccc2F)CC1 (stereo unspecified),-4%,·,1%,1%,-3%,12%
O=C(O)c1ccc(NC(CSCc2ccc(F)cc2)C(=O)O)c([N+](=O)[O-])c1 (stereo unspecified),-1%,-2%,3%,2%,-15%,79µM*
CCc1cc(-c2n[nH]c(C)c2-c2ccccc2Cl)c(O)cc1OC,-16%,-18%,5%,-14%,0%,89µM*
COc1ccc(NC(=O)Nc2cccs2)cn1,-14%,5%,19%,12%,-13%,39%
COc1cc(OC)c(NC(=O)NCc2cccn2Cc2ccccc2)cc1Cl,-18%,·,-22%,8%,36%,-2%
COc1cccc(/C=C/C(=O)OCC(=O)Nc2ccc(Cl)c(S(=O)(=O)N(C)C)c2)c1,-26%,-5%,1%,-6%,-3%,10%
O=c1[nH]c(/C=C/c2ccccc2Cl)c([N+](=O)[O-])c(=O)[nH]1,28µM*,-35%,-8%,13%,-27%,?
CCN(c1cccc(C)c1)c1ncnc2c1cnn2-c1cccc(Cl)c1,-14%,·,2%,-10%,-10%[60.1 µM],7%
O=C1N/C(=C/c2cccn2-c2ccccc2)C(=O)N1Cc1ccccc1F,-10%,?,-4%,-1%,-1%,11%
O=C(Nc1ccc(-c2nc3ncccc3o2)cc1)c1ccco1,?,-21%[57.1 µM],35µM*,1%,?,?
O=[N+]([O-])c1ccc(O)c(C=Nc2ccc3nc(-c4ccccc4)[nH]c3c2)c1,?,-32%,28µM*,-21%,-15%,-12%
SMILES,POLH inh,WRN helicase inh,POLB inh,FEN1 inhibitor,POLK inh,Pol iota inh
CC(=O)Oc1ccccc1C(=O)Nc1ccccc1,-14%,·,·,-9%,-22%,?
CC(=O)c1c2c3c(cccc3n(C)c1=O)C(=O)c1ccccc1-2,?,-20%,?,-16%,-22%,?
COc1ccc(CN=Cc2c(C(=O)O)[nH]c3ccccc23)cc1,-15%,0%,-4%,-22%,-9%,13%
Cc1ccc(-n2c(-c3ccc(Br)cc3)c[n+]3c2CCc2ccc4cccnc4c2-3)cc1,-9%,3%,50µM*,?,-1%,-3%[58.9 µM]
COc1cc2nc(NC3CCN(C)CC3)nc(NC3CCN(C)CC3)c2cc1OC,·,·,·,45µM*,11%,5%
COC(=O)CCC(=O)OC1(C)C(=O)C2=CN(c3ccccc3)C(c3ccc(OC)cc3)=CC2=C(Br)C1=O (stereo unspecified),-17%,-4%,·,-21%,-21%,?
CCCCn1c(SCc2ccc(C(=O)OC)o2)nc2cc(S(N)(=O)=O)ccc21,-5%,-11%[57.1 µM],0%,-15%,-5%,4%
CN1CCN(C2=C(NS(=O)(=O)c3ccccc3)C(=O)c3ccccc3C2=O)CC1,10%,0%[57.1 µM],6%,12%,-10%,30%
Cn1c(=O)c2c(nc(SCC(=O)NCc3ccc4c(c3)OCO4)n2Cc2ccc(Cl)cc2)n(C)c1=O,89µM*,-11%,-17%,-11%,-44%,?
COc1ccc(-c2[nH]c(-c3ccccc3)nc2SCC(=O)NCc2ccco2)cc1OC,?,-17%,40µM*,-10%,-24%,?
O=c1[nH]c(Nc2ccccn2)cc2ccccc12,?,-5%,·,-8%,-5%,?
COc1ccc(C)cc1NC(=O)c1ccc2nc(Cc3ccccc3)oc2c1,-25%,·,-3%,12%,-6%[60.1 µM],19%

# Assay outcomes as filed in PubChem.
